# Laboratory results taken from PubChem BioAssay (Tox21).
# Where “and” joins values, the source holds several entries; their conditions need not be identical. Equal entries are not always repeated. Inconclusive results are not listed. A call without a number means that no potency is given here. Some compounds were tested as several samples or in several runs, with calls that do not always agree. Calls of active or inactive are those of the source. Unless noted, calls follow the shape of the dose curve; as a rule, active = well fitted curve in the direction sought with a large enough effect in the repeat runs; inconclusive = weak or mixed curves; inactive = no such curve, though single readings can be large; an effect the other way counts as inactive or inconclusive.
# Experiments:
# [1] = target: Retinoic acid receptor RXR-alpha (Homo sapiens) (UniProt P19793); test: qHTS assay to identify small molecule agonists of the RXR signaling pathway (AID 1159527; calls by dose curve; also: nearly all actives have a fitted effect of over 35% in size)
# Retinoic acid receptor RXR-alpha (Homo sapiens), sequence (P19793 whole entry, looked up): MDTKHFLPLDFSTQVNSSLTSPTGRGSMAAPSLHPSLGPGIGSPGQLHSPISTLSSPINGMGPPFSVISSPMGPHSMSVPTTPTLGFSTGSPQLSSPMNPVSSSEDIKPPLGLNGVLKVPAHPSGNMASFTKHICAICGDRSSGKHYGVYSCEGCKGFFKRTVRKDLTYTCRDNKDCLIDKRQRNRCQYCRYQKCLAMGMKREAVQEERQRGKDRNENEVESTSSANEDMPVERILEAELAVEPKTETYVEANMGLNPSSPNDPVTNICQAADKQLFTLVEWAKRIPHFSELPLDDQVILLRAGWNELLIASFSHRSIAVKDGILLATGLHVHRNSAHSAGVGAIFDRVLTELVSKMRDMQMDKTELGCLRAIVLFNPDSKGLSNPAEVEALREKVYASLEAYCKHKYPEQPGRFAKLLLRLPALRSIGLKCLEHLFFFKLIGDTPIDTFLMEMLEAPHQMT
# Summary of the method: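 Reporter activation is measured as beta-lactamase activity via FRET substrate cleavage (emission 460/530 nm) in HEK 293T cells expressing an RXR-alpha-driven bla construct, following 16 hr compound exposure at 37 C.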
# [2] = qHTS assay to identify small molecule agonists of the RXR signaling pathway - cell viability counter screen (AID 1159529); also: series mostly up to about 77 µM; nearly all actives have a fitted effect of over 50% in size
# Summary of the method: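 Tox21 10K compounds were tested for cytotoxicity against GeneBLAzer RXR-alpha HEK 293T cells grown in 2% charcoal-stripped FBS. Exposure lasted 16 hr at 37 C, 5% CO2; viability read by CellTiter-Glo luminescence.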
# [3] = qHTS assay to identify small molecule antagonists of the retinoid acid receptor (RAR) signaling pathway - cell viability counter screen (AID 1159551); also: nearly all actives have a fitted effect of over 35% in size
# Summary of the method: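 C3RL4 RARE-luciferase line; cpds + retinol 1 uM final, 6 h, 37 C/5% CO2; CellTiter-Glo ATP luminescence, 30 min RT.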
# [4] = qHTS assay to identify small molecule antagonists of the retinoic acid receptor (RAR) signaling pathway (AID 1159552; also: nearly all actives have a fitted effect of over 50% in size)
# Summary of the method: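 Overnight-plated C3RL4 reporter cells get compound, then retinol to 1 uM final; plates sit 6 hr at 37 C, 5% CO2. A luciferase reagent is added and light output recorded after 30 min at room temperature.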
# [5] = qHTS assay to identify small molecule agonists of the retinoic acid receptor (RAR) signaling pathway (AID 1159553); also: potency is read from the fitted curve at half-maximal effect
# Summary of the method: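 RARE-luc C3RL4 cells; overnight attachment 37 C/5% CO2; compound (DMSO) 6 hr; luciferase reagent, 30 min RT; luminescence read-out.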
# [6] = qHTS assay to identify small molecule antagonists of the estrogen related receptor (ERR) signaling pathway from Tox21 library - cell viability counter screen (AID 1224834); also: nearly all actives have a fitted effect of over 30% in size
# Summary of the method: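 Multiplexed viability counter screen in ERR cells: 17.5 h compound exposure at 37 C, CellTiter-Fluor added, 30 min at 37 C/5% CO2, fluorescence read.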
# [7] = target: Luciferin 4-monooxygenase (Photinus pyralis) (UniProt P08659); test: qHTS assay to identify small molecule inhibitors of firefly luciferase (AID 1224835); also: nearly all actives have a fitted effect of over 25% in size; also: potency is read from the fitted curve at half-maximal effect
# Luciferin 4-monooxygenase (Photinus pyralis), sequence (P08659 whole entry, looked up): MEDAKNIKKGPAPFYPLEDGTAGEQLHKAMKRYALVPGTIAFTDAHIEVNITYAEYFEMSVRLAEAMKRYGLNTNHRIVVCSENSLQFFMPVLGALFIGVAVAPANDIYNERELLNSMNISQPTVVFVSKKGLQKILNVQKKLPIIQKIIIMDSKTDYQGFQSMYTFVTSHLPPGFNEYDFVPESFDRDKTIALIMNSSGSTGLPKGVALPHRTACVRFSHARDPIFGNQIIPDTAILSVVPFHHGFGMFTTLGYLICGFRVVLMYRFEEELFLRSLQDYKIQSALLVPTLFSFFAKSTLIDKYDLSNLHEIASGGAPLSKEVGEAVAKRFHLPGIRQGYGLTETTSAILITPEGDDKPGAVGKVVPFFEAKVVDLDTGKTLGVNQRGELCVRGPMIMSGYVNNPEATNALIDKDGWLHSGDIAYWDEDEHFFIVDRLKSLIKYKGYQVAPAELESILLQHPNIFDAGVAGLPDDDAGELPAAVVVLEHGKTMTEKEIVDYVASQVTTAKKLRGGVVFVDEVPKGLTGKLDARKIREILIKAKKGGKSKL
# Summary of the method: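 Biochemical qHTS: compounds run as interplate titrations against purified firefly enzyme, with D-luciferin and ATP each at its KM concentration. Light output recorded by CCD imaging.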
# [8] = qHTS assay to identify small molecule agonists of the constitutive androstane receptor (CAR) signaling pathway - cell viability counter screen (AID 1224836); also: series mostly up to about 92 µM; nearly all actives have a fitted effect of over 45% in size
# Summary of the method: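 Fluorescence from CellTiter-Fluor indicates live cells after 23 h exposure. The human hepatoma line expresses hCAR and a CYP2B6-2.2kb reporter. Incubation medium contains 0.75 uM PK11195 (final).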
# [9] = qHTS assay to identify small molecule antagonists of the constitutive androstane receptor (CAR) signaling pathway - cell viability counter screen (AID 1224837); also: series mostly up to about 92 µM; nearly all actives have a fitted effect of over 45% in size
# Summary of the method: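 Read-out: CellTiter-Fluor fluorescence after 23 hr at 37 C/5% CO2. Cells: HepG2 double-stable for hCAR and CYP2B6-2.2kb. Compounds tested at 15 concentrations in the presence of CITCO, final concentration 50 nM.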
# [10] = target: Nuclear receptor subfamily 1 group I member 3 (Homo sapiens) (UniProt Q14994); test: qHTS assay to identify small molecule antagonists of the constitutive androstane receptor (CAR) signaling pathway (AID 1224838);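 also: HepG2 cells stably expressing hCAR with CYP2B6 luciferase reporter stimulated by CITCO; nearly all actives have a fitted effect of over 40% in size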; also: potency is read from the fitted curve at half-maximal effect
# Nuclear receptor subfamily 1 group I member 3 (Homo sapiens), sequence (Q14994 whole entry, looked up): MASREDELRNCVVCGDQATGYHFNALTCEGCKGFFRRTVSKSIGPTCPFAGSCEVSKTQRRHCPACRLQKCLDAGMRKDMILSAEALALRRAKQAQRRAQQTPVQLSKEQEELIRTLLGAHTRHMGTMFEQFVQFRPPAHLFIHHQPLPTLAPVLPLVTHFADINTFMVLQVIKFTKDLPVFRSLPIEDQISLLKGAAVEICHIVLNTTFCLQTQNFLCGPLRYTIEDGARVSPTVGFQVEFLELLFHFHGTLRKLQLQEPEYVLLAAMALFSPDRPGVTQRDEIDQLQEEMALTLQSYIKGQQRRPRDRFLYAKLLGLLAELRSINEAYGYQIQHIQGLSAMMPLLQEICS
# Summary of the method: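 Read-out: ONE-Glo luciferase luminescence after 30 min at room temperature. HepG2-CYP2B6-hCAR double-stable cells, compounds in 15-point titration plus 50 nM CITCO final, 24 h at 37 C/5% CO2.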
# [11] = qHTS assay to identify small molecule antagonists of the estrogen related receptor signaling pathway with the pleiotropic PPARgamma coactivator (PGC) from Tox21 10K library - cell viability counter screen (AID 1224840; active = well fitted cell-killing curve with a large enough effect in the repeat runs, not every such curve was filed as active; also: nearly all actives have a fitted effect of over 40% in size)
# Summary of the method: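 Fluorescence read-out of CellTiter-Fluor viability reagent, added after cells had been exposed to compound in DMSO for 17.5 h at 37 C; 30 min development at 37 C/5% CO2. Cells: PGC/ERR line, 2,000/well.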
# [12] = target: Nuclear receptor subfamily 1 group I member 3 (Homo sapiens) (UniProt Q14994); test: qHTS assay to identify small molecule agonists of the constitutive androstane receptor (CAR) signaling pathway (AID 1224839); also: nearly all actives have a fitted effect of over 15% in size; also: potency is read from the fitted curve at half-maximal effect
# Summary of the method: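 Stable hCAR/CYP2B6-2.2kb HepG2 line in DMEM with 10% FBS; compounds (15 concentrations) and 0.75 uM PK11195 final, 24 h at 37 C/5% CO2, then ONE-Glo luminescence after 30 min.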
# [13] = qHTS assay to identify small molecule antagonists of the estrogen related receptor signaling pathway with the pleiotropic PPARgamma coactivator (PGC) from Tox21 10K library (AID 1224841; call rule not given here; also: actives are mostly falling curves and most rising ones were filed inactive; nearly all actives have a fitted effect of over 50% in size; also: potency is read from the fitted curve at half-maximal effect)
# Summary of the method: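 Luminescence read-out (One-Glo luciferase reagent, 30 min at room temperature) from PGC/ERR cells exposed to DMSO-dissolved test compounds for 18 h at 37 C; cells, 2,000 per well, had been preincubated 6 h before compound transfer.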
# [14] = qHTS assay to identify small molecule agonists of the estrogen related receptor signaling pathway with the pleiotropic PPARgamma coactivator (PGC) from Tox21 10K library (AID 1224842); also: nearly all actives have a fitted effect of over 15% in size; also: potency is read from the fitted curve at half-maximal effect
# Summary of the method: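 PGC/ERR reporter cell line, 2,000 cells per well, incubated 6 h at 37 C before 23 nL compound in DMSO was added. After 18 h at 37 C, One-Glo luminescence read following 30 min at room temperature.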
# [15] = qHTS assay to identify small molecule antagonists of the estrogen related receptor (ERR) signaling pathway - cell viability counter screen (AID 1224818); also: series mostly up to about 46 µM
# Summary of the method: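 Fluorescence from CellTiter-Fluor, read 30 min after reagent addition at 37 C, measured viability of ERR cells exposed to compounds for 17.5 h. Cells had settled 6 h before dosing.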
# [16] = qHTS assay to identify small molecule antagonists of the estrogen related receptor (ERR) signaling pathway (AID 1224819;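 also: luminescence from an ERR-driven luciferase reporter measured with One-Glo reagent; series mostly up to about 46 µM; nearly all actives have a fitted effect of over 50% in size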)
# Summary of the method: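 Luminescence readout (One-Glo, 30 min, RT) of ERR cell line after 18 h compound exposure at 37 C; cells seeded 2,000/well, pre-incubated 6 h, compounds pinned from DMSO stocks.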
# [17] = qHTS assay to identify small molecule agonists of the estrogen related receptor (ERR) signaling pathway (AID 1224820)
# Summary of the method: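 Following a 6 h settling period, 2,000 ERR cells per well receive DMSO-dissolved compounds by pin tool and incubate 18 h at 37 C; agonist activity is scored from One-Glo luminescence read 30 min post-addition.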
# [18] = test system: estrogen-related receptor alpha (ERRalpha) with PGC-1alpha coactivator, human; test: qHTS assay to identify small molecule antagonists of the estrogen related receptor signaling pathway with the pleiotropic PPARgamma coactivator (PGC) (AID 1224821; calls by dose curve)
# Summary of the method: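 Screening used NTP's PGC/ERR cells, dosed via pin tool with compound in DMSO alongside positive and negative controls. After 18 h at 37 C, One-Glo reagent sat 30 min at room temperature before luminescence detection.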
# [19] = qHTS assay to identify small molecule antagonists of the estrogen related receptor signaling pathway with the pleiotropic PPARgamma coactivator (PGC) cell viability counter screen (AID 1224822; also: series mostly up to about 46 µM)
# Summary of the method: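 Fluorescence read-out of CellTiter-Fluor after 30 min at 37 C; PGC/ERR cells, 2,000 per well, had been exposed to DMSO-dissolved compounds for 17.5 h following a 6 h pre-incubation.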
# [20] = qHTS assay to identify small molecule agonists of the estrogen related receptor signaling pathway with the pleiotropic PPARgamma coactivator (PGC) (AID 1224823)
# Summary of the method: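 In this quantitative high-throughput screen, an 18 h, 37 C treatment of PGC/ERR cells with compounds in DMSO preceded a One-Glo luminescence read taken after 30 min at room temperature.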
Compound,Potency [1],outcome [2],outcome [3],Potency [4],Potency [5],Potency [6],Potency [7],Potency [8],Potency [9],Potency [10],Potency [11],Potency [12],Potency [13],Potency [14],outcome [15],outcome [16],outcome [17],outcome [18],outcome [19],outcome [20]
CCOP(=S)(OCC)Oc1ccc([N+](=O)[O-])cc1,inactive,inactive,inactive,inactive,inactive,inactive,inactive,inactive,inactive,inactive,inactive,,,,,,,,,
FC(F)(F)c1ccc(Cl)cc1,inactive,inactive,inactive,inactive,inactive,inactive,inactive,inactive,inactive,inactive,inactive,inactive,,,,,,,,
C=CC#N,inactive,inactive,inactive,inactive,inactive,inactive,inactive,inactive,inactive,inactive,inactive,inactive,inactive,inactive,,,,,,
Cc1cccc(C)c1N,inactive,inactive,inactive,inactive,inactive,inactive,inactive,inactive,inactive,,inactive,,,,,,,,,
O=P1(NCCCl)OCCCN1CCCl (configuration not stated),inactive,inactive,inactive,inactive,inactive,inactive,inactive,inactive,inactive,inactive,inactive,,inactive,inactive,,,,,,
OCC(O)CCl (configuration not stated),inactive,inactive,inactive,inactive,inactive,inactive,inactive,inactive,inactive,inactive,inactive,inactive,,,,,,,,
O=C(O)c1cc(Oc2ccc(C(F)(F)F)cc2Cl)ccc1[N+](=O)[O-],inactive,inactive,inactive,inactive,inactive,inactive,inactive,inactive,inactive,,inactive,,inactive and 68.9 µM (active),inactive,,,,,,
CCCCC(CC)C(=O)Cl (configuration not stated),inactive,inactive,inactive,inactive,inactive,inactive,inactive,inactive,inactive,inactive,inactive,inactive,,,,,,,,
CN(C)CCC#N,inactive,inactive,inactive,inactive,inactive,inactive,inactive,inactive,inactive,,inactive,,,,,,,,,
C[C@H]1C(=O)O[C@@H]2CCN3CC=C(COC(=O)[C@](C)(O)[C@]1(C)O)[C@H]23,inactive,inactive,inactive,inactive,inactive,inactive,inactive,inactive,inactive,,inactive,,,,,,,,,
Oc1ccc(Cl)cc1,inactive,inactive,inactive,inactive,inactive,inactive,,inactive,inactive,inactive,inactive,inactive,,,,,,,,
CC(C)c1cccc(C(C)C)c1O,inactive,inactive,inactive,,inactive,inactive,inactive,inactive,inactive,inactive,inactive,,inactive,inactive,inactive,inactive,inactive,inactive,inactive,inactive
CNC(=O)O/N=C(\SC)C(=O)N(C)C,inactive,inactive,inactive,,inactive,inactive,inactive,inactive,inactive,inactive,inactive,inactive,inactive,inactive,,,,,,
CN(C)NC(=O)CCC(=O)O,inactive,inactive,inactive,,inactive,inactive,inactive,inactive,inactive,inactive,inactive,inactive,inactive,inactive,,,,,,
C/C=C/c1ccc2c(c1)OCO2,inactive,inactive,inactive,,inactive,inactive,inactive,inactive,inactive,inactive,inactive,inactive,,,,,,,,
ClCCOCCCl,inactive,inactive,inactive,,inactive,inactive,inactive,inactive,inactive,,inactive,,,,,,,,,
CCSC(=O)N1CCCCCC1,inactive,inactive,inactive,,inactive,inactive,inactive,inactive,inactive,26.5 µM (active) and inactive,inactive,inactive,inactive,inactive,,,,,,
N#CN=C(N)N,inactive,inactive,inactive,,inactive,inactive,inactive,inactive,inactive,inactive,inactive,inactive,,,,,,,,
CNC(=O)O/N=C/C(C)(C)S(C)=O (configuration not stated),inactive,inactive,inactive,,inactive,inactive,inactive,inactive,inactive,inactive,inactive,inactive,,,,,,,,
Clc1cnc(Oc2ccc(Oc3ncc(Cl)cc3Cl)cc2)c(Cl)c1,inactive,inactive,inactive,,inactive,inactive,inactive,inactive,inactive,inactive,inactive,inactive,,,inactive,,,,inactive,
COC(=O)Nc1cccc(OC(=O)Nc2cccc(C)c2)c1,inactive,inactive,inactive,,8.63 µM (active) and 19.3 µM (active),inactive,6.33 µM (active) and 12.6 µM (active),inactive,inactive,inactive,inactive,30.6 µM (active) and 4.86 µM (active),inactive,13.7 µM (active),,,,,,
